# Experimental data from the supplement of paper PMC4466140.
# B1: unnamed (peptide)
# chain: MKRSRPSRSIPYTTP
# B2: unnamed (peptide)
# chain: NTMKKRPAPPSLPSL
# B3: unnamed (peptide)
# chain: GRSRLFPHSPLGRSS
# Legend:
# Test in all cases: SPOT peptide array binding signal intensity (averaged, normalized) (arbitrary units (background-subtracted, floor 0; scale differs between SH3 domains)); higher = stronger binding of the SH3 domain to the peptide
# AgAbp1 = target: AgAbp1
# In short: (§1)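 GST-SH3 fusions from four yeast species, purified on glutathione Sepharose, were incubated at 10 μg/ml overnight at 4°C on membranes of synthetic 15-mer peptides in which cysteines were replaced with serines. Binding signal is the normalized, background-subtracted spot intensity averaged over replicates, in domain-specific arbitrary units.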
# AgBbc1 = target: AgBbc1
# In short: as §1
# AgBem1-D1 = target: AgBem1-D1
# In short: as §1
# AgBzz1-D1 = target: AgBzz1-D1
# In short: as §1
# AgBzz1-D2 = target: AgBzz1-D2
# In short: as §1
# AgCyk3 = target: AgCyk3
# In short: as §1
# AgFus1 = target: AgFus1
# In short: as §1
# AgHof1 = target: AgHof1
# In short: as §1
# AgHse1 = target: AgHse1
# In short: as §1
# AgLsb1 = target: AgLsb1
# In short: as §1
# AgLsb4 = target: AgLsb4
# In short: as §1
# AgMyo5 = target: AgMyo5
# In short: as §1
# AgNbp2 = target: AgNbp2
# In short: as §1
# AgRvs167 = target: AgRvs167
# In short: as §1
# AgSho1 = target: AgSho1
# In short: as §1
# AgSla1-D1-D2 = target: AgSla1-D1-D2
# In short: as §1
# AgSla1-D3 = target: AgSla1-D3
# In short: as §1
# CaAbp1-D1 = target: CaAbp1-D1
# In short: as §1
# CaAbp1-D2 = target: CaAbp1-D2
# In short: as §1
# CaBbc1 = target: CaBbc1
# In short: as §1
# CaBem1-D1 = target: CaBem1-D1
# In short: as §1
# CaBzz1-D1 = target: CaBzz1-D1
# In short: as §1
# CaBzz1-D2 = target: CaBzz1-D2
# In short: as §1
# CaCyk3 = target: CaCyk3
# In short: as §1
# CaFus1 = target: CaFus1
# In short: as §1
# CaHof1 = target: CaHof1
# In short: as §1
# CaHse1 = target: CaHse1
# In short: as §1
# CaLsb1 = target: CaLsb1
# In short: as §1
# CaLsb4 = target: CaLsb4
# In short: as §1
# CaMyo5 = target: CaMyo5
# In short: as §1
# SpBzz1-D2 = target: SpBzz1-D2
# In short: as §1
# SpCyk3 = target: SpCyk3
# In short: as §1
# SpHof1 = target: SpHof1
# In short: as §1
# SpHof1-2 = target: SpHof1-2
# In short: as §1
# SpHof1-3 = target: SpHof1-3
# In short: as §1
# SpHse1 = target: SpHse1
# In short: as §1
# SpLsb1 = target: SpLsb1
# In short: as §1
# SpLsb4 = target: SpLsb4
# In short: as §1
# SpMyo1 = target: SpMyo1
# In short: as §1
# SpNbp2 = target: SpNbp2
# In short: as §1
# SpPex13 = target: SpPex13
# In short: as §1
# SpRvs167 = target: SpRvs167
# In short: as §1
# SpSla1-D1-D2 = target: SpSla1-D1-D2
# In short: as §1
# SpSla1-D3 = target: SpSla1-D3
# In short: as §1
# CaNbp2 = target: CaNbp2
# In short: as §1
# CaRvs167 = target: CaRvs167
# In short: as §1
# CaRvs167-3 = target: CaRvs167-3
# In short: as §1
# CaSho1 = target: CaSho1
# In short: as §1
# CaSla1-D1-D2 = target: CaSla1-D1-D2
# In short: as §1
# CaSla1-D3 = target: CaSla1-D3
# In short: as §1
# ScAbp1 = target: ScAbp1
# In short: as §1
# ScBbc1 = target: ScBbc1
# In short: as §1
# ScBem1-D1 = target: ScBem1-D1
# In short: as §1
# ScBzz1-D1 = target: ScBzz1-D1
# In short: as §1
# ScBzz1-D2 = target: ScBzz1-D2
# In short: as §1
# ScCyk3 = target: ScCyk3
# In short: as §1
# ScFus1 = target: ScFus1
# In short: as §1
# ScHof1 = target: ScHof1
# In short: as §1
# ScHse1 = target: ScHse1
# In short: as §1
# ScLsb1 = target: ScLsb1
# In short: as §1
# ScLsb2 = target: ScLsb2
# In short: as §1
# ScLsb3 = target: ScLsb3
# In short: as §1
# ScLsb4 = target: ScLsb4
# In short: as §1
# ScMyo3 = target: ScMyo3
# In short: as §1
# ScMyo5 = target: ScMyo5
# In short: as §1
# ScNbp2 = target: ScNbp2
# In short: as §1
# ScPex13 = target: ScPex13
# In short: as §1
# ScRvs167 = target: ScRvs167
# In short: as §1
# ScSho1 = target: ScSho1
# In short: as §1
# ScSla1-D1-D2 = target: ScSla1-D1-D2
# In short: as §1
# ScSla1-D3 = target: ScSla1-D3
# In short: as §1
# SpAbp1-D1 = target: SpAbp1-D1
# In short: as §1
# SpBbc1 = target: SpBbc1
# In short: as §1
# SpBzz1-D1 = target: SpBzz1-D1
# In short: as §1
binder,measurement,setting,value
B1,SPOT peptide array binding signal intensity,AgAbp1,92
same,SPOT peptide array binding signal intensity,AgBbc1,65.5
same,SPOT peptide array binding signal intensity,AgBem1-D1,152
same,SPOT peptide array binding signal intensity,AgBzz1-D1,53
same,SPOT peptide array binding signal intensity,AgBzz1-D2,22
same,SPOT peptide array binding signal intensity,AgCyk3,8
same,SPOT peptide array binding signal intensity,AgFus1,121
same,SPOT peptide array binding signal intensity,AgHof1,23.5
same,SPOT peptide array binding signal intensity,AgHse1,274
same,SPOT peptide array binding signal intensity,AgLsb1,3.5
same,SPOT peptide array binding signal intensity,AgLsb4,37
same,SPOT peptide array binding signal intensity,AgMyo5,3.25
same,SPOT peptide array binding signal intensity,AgNbp2,324
same,SPOT peptide array binding signal intensity,AgRvs167,2.5
same,SPOT peptide array binding signal intensity,AgSho1,30.5
same,SPOT peptide array binding signal intensity,AgSla1-D1-D2,21.5
same,SPOT peptide array binding signal intensity,AgSla1-D3,≤ 0
same,SPOT peptide array binding signal intensity,CaAbp1-D1,504
same,SPOT peptide array binding signal intensity,CaAbp1-D2,476
same,SPOT peptide array binding signal intensity,CaBbc1,347
same,SPOT peptide array binding signal intensity,CaBem1-D1,47.5
same,SPOT peptide array binding signal intensity,CaBzz1-D1,172
same,SPOT peptide array binding signal intensity,CaBzz1-D2,158
same,SPOT peptide array binding signal intensity,CaCyk3,108
same,SPOT peptide array binding signal intensity,CaFus1,334
same,SPOT peptide array binding signal intensity,CaHof1,≤ 0
same,SPOT peptide array binding signal intensity,CaHse1,55.5
same,SPOT peptide array binding signal intensity,CaLsb1,2.75
same,SPOT peptide array binding signal intensity,CaLsb4,590
same,SPOT peptide array binding signal intensity,CaMyo5,13.8
B2,SPOT peptide array binding signal intensity,SpBzz1-D2,257
same,SPOT peptide array binding signal intensity,SpCyk3,2
same,SPOT peptide array binding signal intensity,SpHof1,144
same,SPOT peptide array binding signal intensity,SpHof1-2,41.8
same,SPOT peptide array binding signal intensity,SpHof1-3,227
same,SPOT peptide array binding signal intensity,SpHse1,602
same,SPOT peptide array binding signal intensity,SpLsb1,12.2
same,SPOT peptide array binding signal intensity,SpLsb4,788
same,SPOT peptide array binding signal intensity,SpMyo1,196
same,SPOT peptide array binding signal intensity,SpNbp2,308
same,SPOT peptide array binding signal intensity,SpPex13,55
same,SPOT peptide array binding signal intensity,SpRvs167,110
same,SPOT peptide array binding signal intensity,SpSla1-D1-D2,15
same,SPOT peptide array binding signal intensity,SpSla1-D3,156
B3,SPOT peptide array binding signal intensity,AgAbp1,93
same,SPOT peptide array binding signal intensity,AgBbc1,13.8
same,SPOT peptide array binding signal intensity,AgBem1-D1,88.5
same,SPOT peptide array binding signal intensity,AgBzz1-D1,26.5
same,SPOT peptide array binding signal intensity,AgBzz1-D2,0.5
same,SPOT peptide array binding signal intensity,AgCyk3,0.5
same,SPOT peptide array binding signal intensity,AgFus1,454
same,SPOT peptide array binding signal intensity,AgHof1,14.5
same,SPOT peptide array binding signal intensity,AgHse1,716
same,SPOT peptide array binding signal intensity,AgLsb1,0.75
same,SPOT peptide array binding signal intensity,AgLsb4,39.5
same,SPOT peptide array binding signal intensity,AgMyo5,≤ 0
same,SPOT peptide array binding signal intensity,AgNbp2,177
same,SPOT peptide array binding signal intensity,AgRvs167,3.42
same,SPOT peptide array binding signal intensity,AgSho1,52.8
same,SPOT peptide array binding signal intensity,AgSla1-D1-D2,26
same,SPOT peptide array binding signal intensity,AgSla1-D3,11.2
same,SPOT peptide array binding signal intensity,CaAbp1-D1,491
same,SPOT peptide array binding signal intensity,CaAbp1-D2,410
same,SPOT peptide array binding signal intensity,CaBbc1,105
same,SPOT peptide array binding signal intensity,CaBem1-D1,35
same,SPOT peptide array binding signal intensity,CaBzz1-D1,53.5
same,SPOT peptide array binding signal intensity,CaBzz1-D2,39.2
same,SPOT peptide array binding signal intensity,CaCyk3,3.5
same,SPOT peptide array binding signal intensity,CaFus1,1070
same,SPOT peptide array binding signal intensity,CaHof1,0.75
same,SPOT peptide array binding signal intensity,CaHse1,11.1
same,SPOT peptide array binding signal intensity,CaLsb1,1
same,SPOT peptide array binding signal intensity,CaLsb4,≤ 0
same,SPOT peptide array binding signal intensity,CaMyo5,≤ 0
same,SPOT peptide array binding signal intensity,CaNbp2,539
same,SPOT peptide array binding signal intensity,CaRvs167,3.5
same,SPOT peptide array binding signal intensity,CaRvs167-3,43.8
same,SPOT peptide array binding signal intensity,CaSho1,513
same,SPOT peptide array binding signal intensity,CaSla1-D1-D2,76.5
same,SPOT peptide array binding signal intensity,CaSla1-D3,≤ 0
same,SPOT peptide array binding signal intensity,ScAbp1,144
same,SPOT peptide array binding signal intensity,ScBbc1,≤ 0
same,SPOT peptide array binding signal intensity,ScBem1-D1,57.2
same,SPOT peptide array binding signal intensity,ScBzz1-D1,6.5
same,SPOT peptide array binding signal intensity,ScBzz1-D2,29.5
same,SPOT peptide array binding signal intensity,ScCyk3,91.5
same,SPOT peptide array binding signal intensity,ScFus1,374
same,SPOT peptide array binding signal intensity,ScHof1,≤ 0
same,SPOT peptide array binding signal intensity,ScHse1,2660
same,SPOT peptide array binding signal intensity,ScLsb1,≤ 0
same,SPOT peptide array binding signal intensity,ScLsb2,≤ 0
same,SPOT peptide array binding signal intensity,ScLsb3,212
same,SPOT peptide array binding signal intensity,ScLsb4,1.5
same,SPOT peptide array binding signal intensity,ScMyo3,0.25
same,SPOT peptide array binding signal intensity,ScMyo5,≤ 0
same,SPOT peptide array binding signal intensity,ScNbp2,294
same,SPOT peptide array binding signal intensity,ScPex13,≤ 0
same,SPOT peptide array binding signal intensity,ScRvs167,12.3
same,SPOT peptide array binding signal intensity,ScSho1,1020
same,SPOT peptide array binding signal intensity,ScSla1-D1-D2,224
same,SPOT peptide array binding signal intensity,ScSla1-D3,1.25
same,SPOT peptide array binding signal intensity,SpAbp1-D1,186
same,SPOT peptide array binding signal intensity,SpBbc1,2
same,SPOT peptide array binding signal intensity,SpBzz1-D1,255
same,SPOT peptide array binding signal intensity,SpBzz1-D2,0.375
same,SPOT peptide array binding signal intensity,SpCyk3,≤ 0
same,SPOT peptide array binding signal intensity,SpHof1,68.5
same,SPOT peptide array binding signal intensity,SpHof1-2,15
same,SPOT peptide array binding signal intensity,SpHof1-3,412
same,SPOT peptide array binding signal intensity,SpHse1,730
same,SPOT peptide array binding signal intensity,SpLsb1,0.25
same,SPOT peptide array binding signal intensity,SpLsb4,≤ 0
same,SPOT peptide array binding signal intensity,SpMyo1,≤ 0
same,SPOT peptide array binding signal intensity,SpNbp2,419
same,SPOT peptide array binding signal intensity,SpPex13,10.5
same,SPOT peptide array binding signal intensity,SpRvs167,6.58
same,SPOT peptide array binding signal intensity,SpSla1-D1-D2,10
same,SPOT peptide array binding signal intensity,SpSla1-D3,18.5
